Data taken from PubChem BioAssay (NCATS).
Values joined by “and” are separate entries in the source; they are usually repeats but may differ in a detail not shown here. Equal values may be shown once. Results filed as inconclusive are left out. More than one record can exist for a structure, and the calls need not agree. Active and inactive are the calls of the source. Unless noted, the call rests on the fitted dose curve; in most records, active means well fitted curve in the direction sought with a large enough effect; inconclusive means small, poorly fitted or top-dose-only effect, or another doubt; inactive means no such curve, though single readings can be large; an effect the other way counts as inactive or inconclusive.

Assays:
[1] = target: Tyrosine-protein kinase Yes (Homo sapiens) (UniProt P07947); assay: qHTS for small molecule inhibitors of Yes1 kinase: Primary Screen (AID 686947); details: Yes1 kinase biochemical qHTS inhibition; series mostly up to 76.9 µM; further: nearly all actives have a fitted effect of over 60% in size; further: potency means the concentration at half of the fitted maximal effect
Outline: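 Yes1 (4 nM) preincubated 20 min with compound, then 60 min room-temperature reaction with 0.1 mM ATP and 0.3 mg/mL poly(E4Y) in pH 7.5 Tris, 10 mM MgCl2. ADP measured by ADP-Glo luminescence, normalised to enzyme/no-enzyme controls.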

[2] = qHTS assay for small molecule activators of the nuclear factor-kappa B (NF-kB) signaling pathway (AID 651749; active means well fitted activation curve with a large enough effect in the signal ratio; the % refers to the signal ratio; further: % of control where 0% means no effect); details: NF-kB-bla ME-180 cells, beta-lactamase FRET ratio, 16 h; stronger effect = higher value
Outline: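 NF-kB-bla ME-180 cells carrying a beta-lactamase reporter under an NF-kB response element, 2,000 cells/well, exposed to compound for 16 hr at 37C; FRET-based beta-lactamase fluorescence read-out of pathway activation.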

[3] = target: Peroxisome proliferator-activated receptor alpha (Homo sapiens) (UniProt Q07869); assay: qHTS assay for small molecule agonists of the peroxisome proliferator-activated receptor alpha (PPARalpha) signaling pathway (AID 651778); details: PathHunter PPARalpha complementation, chemiluminescence, 6 h; max response: stronger effect = higher value; further: potency means the concentration at half of the fitted maximal effect; on max response: % of control where 0% means no effect
Outline: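 Enzyme-fragment complementation assay in which ligand-bound PPARalpha translocates and forms an active enzyme that generates chemiluminescence. Cells were plated overnight, exposed to compound for 6 hr at 37 C, and then given detection reagent for 60 min at room temperature.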

[4] = qHTS assay for small molecule agonists of the antioxidant response element (ARE) signaling pathway (AID 651741; active means well fitted activation curve with a large enough effect in the signal ratio; the % refers to the signal ratio; further: potency means the concentration at half of the fitted maximal effect; on activation: % of control where 0% means no effect); details: HepG2 ARE-bla reporter, beta-lactamase FRET ratio, 16 h; series mostly up to 96 µM
Outline: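 CellSensor ARE-bla HepG2 cells (2,000/well) carrying ARE-driven beta-lactamase, exposed 16 h at 37 C. LiveBLAzer B/G FRET substrate added for 2 h at room temperature; fluorescence intensity read.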

[5] = qHTS assay for environmental chemicals that activate the Aryl hydrocarbon Receptor (AhR) signaling pathway (AID 651777); details: 1A2-DRE human hepatoma cells, luciferase, 24 h; activation: stronger effect = higher value; further: nearly all actives have a fitted effect of over 15% in size; further: potency means the concentration at half of the fitted maximal effect; on activation: % of control where 0% means no effect
Outline: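 AhR activation is scored as a rise in luciferase from a stable DRE–CYP1A2 promoter construct in human hepatoma cells. Treatment lasts 24 hr at 37 C; detection uses One-Glo after 30 min at room temperature.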

[6] = target: Tumor necrosis factor (Homo sapiens) (UniProt P01375); assay: qHTS assay to identify small molecules that stimulate Tumor Necrosis Factor-alpha (TNF-alpha) secretion (AID 651757; active means well fitted curve in the direction sought with a large enough effect in the signal ratio; the % refers to the signal ratio; further: 0% is about no effect); details: Human cells, HTRF 665/615 ratio; series mostly up to 92.2 µM
Outline: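 Read-out is HTRF, a TR-FRET sandwich of cryptate- and XL665-labeled anti-TNF-alpha antibodies detecting cytokine secreted by THP-1 cells. Cells had been incubated with test compounds at 37 C for 17 hrs beforehand.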

[7] = qHTS assay to identify small molecules that stimulate interleukin-8 (IL-8) secretion (AID 651758; active means well fitted activation curve with a large enough effect in the signal ratio; the % refers to the signal ratio; further: 0% is about no effect); details: HTRF ratio (665/615); series mostly up to 92.2 µM
Outline: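 THP-1 cells (2000/well) exposed to compound 16 h at 37 C; secreted IL-8 then detected by HTRF with cryptate- and XL665-labelled anti-IL-8 antibody pair after 1-3 h at room temperature.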

[8] = target: Nuclear receptor ROR-gamma (Homo sapiens) (UniProt P51449); assay: qHTS assay for small molecule antagonists of the retinoid-related orphan receptor gamma (ROR-gamma) signaling pathway (AID 651802); details: ROR-gamma antagonist cell reporter assay; series mostly up to 92.2 µM; further: nearly all actives have a fitted effect of over 60% in size; further: potency means the concentration at half of the fitted maximal effect
Outline: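 CHO, TET-inducible ROR + RORE-LUC reporter, 1536-well qHTS. Compound pinned, doxycycline added, 16hr 37C/5% CO2. ONE-Glo, 30 min RT, luminescence; signal drop scored as antagonism.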

Tyrosine-protein kinase Yes (Homo sapiens), sequence (P07947 whole entry, looked up): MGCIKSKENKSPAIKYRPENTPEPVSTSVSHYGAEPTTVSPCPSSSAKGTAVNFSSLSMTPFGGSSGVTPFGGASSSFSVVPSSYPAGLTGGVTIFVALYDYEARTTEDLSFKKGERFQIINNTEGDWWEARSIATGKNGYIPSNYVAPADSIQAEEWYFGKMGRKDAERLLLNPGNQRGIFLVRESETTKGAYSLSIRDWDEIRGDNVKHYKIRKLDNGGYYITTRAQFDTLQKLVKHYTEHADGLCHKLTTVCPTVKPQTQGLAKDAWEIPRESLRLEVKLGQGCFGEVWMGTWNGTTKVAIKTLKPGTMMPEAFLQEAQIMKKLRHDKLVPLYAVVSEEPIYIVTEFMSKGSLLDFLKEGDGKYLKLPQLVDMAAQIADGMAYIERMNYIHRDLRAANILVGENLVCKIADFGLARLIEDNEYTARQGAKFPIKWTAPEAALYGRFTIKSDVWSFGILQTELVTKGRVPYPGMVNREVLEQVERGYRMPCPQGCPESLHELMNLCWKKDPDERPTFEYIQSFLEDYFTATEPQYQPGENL
Tumor necrosis factor (Homo sapiens), sequence (P01375 whole entry, looked up): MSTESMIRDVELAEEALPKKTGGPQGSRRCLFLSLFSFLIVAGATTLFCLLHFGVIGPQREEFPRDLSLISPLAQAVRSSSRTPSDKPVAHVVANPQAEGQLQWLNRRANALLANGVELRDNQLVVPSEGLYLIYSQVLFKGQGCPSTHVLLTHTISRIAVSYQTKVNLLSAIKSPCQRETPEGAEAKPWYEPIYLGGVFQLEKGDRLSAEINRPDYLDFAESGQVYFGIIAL
Peroxisome proliferator-activated receptor alpha (Homo sapiens), sequence (Q07869 whole entry, looked up, the tested form may be a part): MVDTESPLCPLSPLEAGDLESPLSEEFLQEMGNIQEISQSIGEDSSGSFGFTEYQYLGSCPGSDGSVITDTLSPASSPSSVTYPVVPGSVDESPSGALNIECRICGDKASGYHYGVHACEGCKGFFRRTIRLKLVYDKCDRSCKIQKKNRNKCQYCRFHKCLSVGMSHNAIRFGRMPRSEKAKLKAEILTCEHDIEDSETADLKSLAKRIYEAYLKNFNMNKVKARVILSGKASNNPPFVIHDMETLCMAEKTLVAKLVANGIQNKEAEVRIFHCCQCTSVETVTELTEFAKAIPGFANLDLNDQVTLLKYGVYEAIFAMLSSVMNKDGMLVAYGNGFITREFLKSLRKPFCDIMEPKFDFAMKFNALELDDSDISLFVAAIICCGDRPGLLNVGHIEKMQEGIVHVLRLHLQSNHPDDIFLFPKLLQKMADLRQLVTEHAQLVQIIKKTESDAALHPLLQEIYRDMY
Nuclear receptor ROR-gamma (Homo sapiens), sequence (P51449 whole entry, looked up): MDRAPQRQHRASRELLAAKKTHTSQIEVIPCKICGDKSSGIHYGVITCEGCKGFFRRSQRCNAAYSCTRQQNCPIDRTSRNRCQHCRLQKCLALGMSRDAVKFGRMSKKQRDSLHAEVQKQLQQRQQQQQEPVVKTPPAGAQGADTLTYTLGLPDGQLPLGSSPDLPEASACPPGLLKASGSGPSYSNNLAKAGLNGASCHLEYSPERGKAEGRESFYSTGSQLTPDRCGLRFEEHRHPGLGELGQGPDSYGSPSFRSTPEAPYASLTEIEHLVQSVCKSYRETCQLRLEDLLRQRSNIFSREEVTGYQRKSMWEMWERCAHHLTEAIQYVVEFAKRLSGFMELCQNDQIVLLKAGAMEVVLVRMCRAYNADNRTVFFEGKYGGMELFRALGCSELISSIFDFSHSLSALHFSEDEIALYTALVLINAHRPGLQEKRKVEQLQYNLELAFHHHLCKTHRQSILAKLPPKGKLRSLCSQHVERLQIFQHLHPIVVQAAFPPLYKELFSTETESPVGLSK

In the case of `CCCCC/C=C\C/C=C\C/C=C\C/C=C\CCCC(=O)NC1CC1`, the Potency [1] is reported as “inactive”.

In the case of `C[C@H]1O[C@@H](O[C@H]2[C@@H](O)C[C@H](O[C@H]3[C@@H](O)C[C@H](O[C@H]4CC[C@@]5(C)[C@H](CC[C@@H]6[C@@H]5CC[C@]5(C)[C@@H](C7=CC(=O)OC7)CC[C@]65O)C4)O[C@@H]3C)O[C@@H]2C)C[C@H](O)[C@@H]1O`, the activation [2] is reported as -1.01% (inactive) and the max response [3] is reported as -0.744% (inactive).

For `Nc1ccncc1`, the Potency [4] was “inactive”, the activation [2] was -0.507% (inactive) and the activation [5] was -2.98% (inactive). The max response [3] was 0.27% (inactive).

With `Oc1cccc2cccnc12` the Potency [4] was 37.6 µM (active) and 66.8 µM (active), the outcome [6] was “inactive” and the Potency [7] was “inactive”. The activation [5] was 0.681% (inactive) and 3.98% (inactive), the max response [3] was -5% (inactive) and -2.57% (inactive) and the Potency [8] was “inactive and 3.35 µM (active)”.

In the case of `O=c1c(O)c(-c2ccc(O)c(O)c2)oc2cc(O)cc(O)c12`, the Potency [1] is reported as 15.4 µM (active).

With `Cc1cc(SCc2sc(-c3ccc(C(F)(F)F)c(F)c3)nc2C)ccc1OCC(=O)O` the Potency [4] was 68.6 µM (active), the activation [2] was -3.79% (inactive) and the activation [5] was 14.6% (inactive). The Potency [3] was 2 µM (active) and the Potency [1] was “inactive”.

With `NC(=Nc1ccccc1)Nc1ccccc1` the Potency [4] was 19.3 µM (active) and 18.8 µM (active) and the Potency [5] was 11.2 µM (active).

For `CNCC(O)c1ccc(O)cc1` (stereo not drawn), the Potency [4] was “inactive”, the activation [2] was -1.11% (inactive) and the outcome [6] was “inactive”. The activation [5] was -0.394% (inactive), the max response [3] was -4.08% (inactive) and the Potency [8] was “inactive”.

In the case of `Oc1ccccc1-c1ccccc1`, the Potency [4] is reported as 54.5 µM (active) and 398 µM (active) and 30.6 µM (active), the outcome [6] is reported as “inactive” and the Potency [7] is reported as “inactive”. For the same compound, the activation [5] was 0.277% (inactive) [middle of 4 runs], the max response [3] was -2.25% (inactive) and -0.4% (inactive) and 12.1% (inactive) and the Potency [8] was “inactive”.
